Experimental findings from PubChem BioAssay are described below.

Inconclusive results are not listed. Active and inactive are the calls of the source.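 Rule for the calls, unless noted: active = normalized viability below 100% at a tested concentration; inactive = the rest.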

Experiment [1] in a line: viability loss in pontine glioma line – cell-based, SU-DIPG-XVII, MIPE5.0, CellTiter-Glo, qHTS, dose response (AID 1347060; cut-off not given, nearly all actives have AC50 up to about 26 µM;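 for AC50: cells exposed to compound for 48 hours before viability readout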). The note with it: CellTiter-Glo ATP luminescence.
The nature of experiment [2]: viability loss in pontine glioma line – cell-based, SU-DIPG-XIII, MIPE4.0, CellTiter-Glo, qHTS, dose response (AID 1347061; cut-off not given, nearly all actives have AC50 up to about 37 µM;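 note: cells exposed to compound for 48 hours before readout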). The note with it: CellTiter-Glo ATP luminescence. In general terms: Cellular ATP, detected with luciferase, serves as a proxy for viable cell number.
Experiment [3] is described as follows: viability loss in pontine glioma line – cell-based, JHH-DIPG-1, MIPE4.0, CellTiter-Glo, qHTS, dose response (AID 1347062; cut-off not given, nearly all actives have AC50 up to about 27 µM;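 for AC50: cells exposed to compound for two days before readout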). The note with it: JHH-DIPG-1 viability, CellTiter-Glo ATP luminescence.
Experiment [4] in a line: viability loss in pontine glioma line – cell-based, SU-DIPG-IV, MIPE4.0, CellTiter-Glo, qHTS, dose response (AID 1347063; cut-off not given, nearly all actives have AC50 up to about 30 µM;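 note: compound exposure lasted 48 hours before the viability readout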). The note with it: CellTiter-Glo ATP luminescence.
The nature of experiment [5]: viability loss in pontine glioma line – cell-based, SU-DIPG-XIII, MIPE5.0, CellTiter-Glo, qHTS, dose response (AID 1347064; cut-off not given, nearly all actives have AC50 up to about 23 µM;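 for AC50: cells exposed to compound for 48 hours before the viability read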). The note with it: CellTiter-Glo ATP luminescence.
Experiment [6] in a line: viability loss in pontine glioma line – cell-based, SU-DIPG-XXV, MIPE5.0, CellTiter-Glo, qHTS, dose response (AID 1347065; cut-off not given, nearly all actives have AC50 up to about 26 µM;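 note: cells exposed to compound for 48 hours before ATP readout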). The note with it: CellTiter-Glo ATP luminescence.
A short description of experiment [7]: growth inhibition of DIPG cells – cell-based, MIPE4.0 library, CellTiter-Glo luminescence, qHTS (AID 1347066; cut-off not given, nearly all actives have AC50 up to about 30 µM;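 note: cells exposed to compound for 48 hours before readout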). The note with it: SU-DIPG-VI viability, CellTiter-Glo ATP luminescence.
Experiment [8] is described as follows: JHH-DIPG-1 glioma cell viability, MIPE5.0 library, CellTiter-Glo luminescence, qHTS (AID 1347067; cut-off not given, nearly all actives have AC50 up to about 26 µM;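 note: cells exposed to compound for 48 hours before readout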). The note with it: JHH-DIPG-1 glioma viability, CellTiter-Glo ATP luminescence.
Experiment [9] can be described thus: growth inhibition of DIPG cells – cell-based, MIPE5.0 library, qHTS (AID 1347068; cut-off not given, nearly all actives have IC50 up to about 30 µM;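 for IC50: cells exposed to compound for 48 hours before viability readout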). The note with it: SU-DIPG-XXV viability. (qHTS replaces the single test concentration by a dilution series.)
Experiment [10] is described as follows: viability loss with induced miR-34 in A549 – imaging, A549 dox-inducible miR-34, nuclei and caspase counts, primary screen (AID 1347080;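 active = compounds whose cell count with miR-34 switched on is under 0.7 times the count with it off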). The note with it: A549 miR-34 inducible, Hoechst nuclei count, 48 h.
Experiment [11] in a line: compounds altering HSF1 focus formation in cells – imaging, Selleck Cancer Library (AID 1347162; in the data active = plate-normalised HSF1 focus index below about 0.46). The note with it: human cells, HSF1 nuclear foci imaging, at 10 µM; SSMD: measured here: HSF1 foci SSMD mean; cell count: measured here: cell number; plate-normalised HSF1 focus index: stronger effect = lower value.
The nature of experiment [12]: MELAS cybrid and Rieske KO viability enhancers – cell-based, MELAS cybrids, Rieske KO mouse fibroblasts, CellTiter-Glo, primary screen (AID 1508586;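 active = mean z-score across replicates of 1.96 or higher in either the MELAS or the Rieske mutant cell line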;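 note: z relative to plate mean and SD of compound and empty wells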). The note with it: low glucose.
Experiment [13] can be described thus: drug combination growth inhibition, ovarian cancer – cell-based, oncology-focused library, rucaparib conditional, profiling panel (AID 1508598). The note with it: patient-derived ovarian cancer cells, CellTiter-Glo viability, 144 h, stronger effect = lower value.

With `COc1ccc2c(OCc3nnc4ccc(-c5ccccc5)nn34)ccnc2c1`, the call in experiment [1], in experiment [2], in [3], in experiment [4], in experiment [5] and in experiment [6] was inactive. The result in experiment [7], in experiment [8] and in [9] was inactive.

For orientation: AC50 means the concentration giving half of the maximal activity seen. The IC50 is the concentration that inhibits the measured activity by half. With `COc1cc(=C2C=c3ccccc3=N2)[nH]/c1=C/c1[nH]c(C)cc1C`, the AC50 in experiment [1] is 6.61 µM (active); in [2], 14.8 µM (active); in experiment [3], 4.69 µM (active); in [4], 5.9 µM (active); in experiment [5], 3.32 µM (active); in experiment [6] it was 2.09 µM (active). Also, the half-maximal activity concentration (AC50) in experiment [7] is 2.64 µM (active); in [8], 5.9 µM (active). For the same compound, in experiment [9], the IC50 was 16.6 µM (active).

Turning to `O=C1NC(O)CCN1[C@@H]1O[C@H](CO)[C@@H](O)[C@H]1O` (stereo partly specified), the outcome in [1], in [2], in [3], in experiment [4], in [5] and in experiment [6] was inactive. For the same compound, the result in experiment [7], in experiment [8] and in experiment [9] was inactive.

In the case of `CCn1cc(-c2ccnc3[nH]c(-c4cccc(CN(C)C)c4)cc23)c(-c2ccc(NC(=O)N(C)C)cc2)n1`, the AC50 in experiment [1] was 0.59 µM (active); in [2] it was 13.2 µM (active); in experiment [3] it was 16.6 µM (active); in experiment [4], 0.209 µM (active); in [5], 8.33 µM (active); in experiment [6], 0.525 µM (active). Further, the AC50 was 20.9 µM (active) in [7] and 11.8 µM (active) in experiment [8]. In addition, the IC50 in [9] was 7.42 µM (active).

The viability is a read-out of living cells in per cent, often relative to untreated cells. For `Nc1cc(C(F)(F)F)c(-c2cc(N3CCOCC3)nc(N3CCOCC3)n2)cn1`, the AC50 in [1] was 2.95 µM (active); in experiment [2], 6.62 µM (active); in experiment [3] it was 2.09 µM (active); in experiment [4], 0.332 µM (active); in experiment [5] it was 2.95 µM (active); in experiment [6], 0.934 µM (active). Also, the concentration at half-maximal activity (AC50) in experiment [7] and in experiment [8] was 1.48 µM (active) each time. For the same compound, in experiment [9], the IC50 was 3.72 µM (active). Also, the fold change in experiment [10] (stronger effect = lower value, cell number ratio, induced over uninduced) is 0.829 (inactive); in [10] (measured here: relative caspase fold change +Dox/-Dox) it was 1.1. Besides, the cell count stood at 1500 in experiment [10] (measured here: total cells with miR-34 induction, stronger effect = lower value); 1810 in experiment [10] (measured here: total cells without miR-34 induction); 7440 in experiment [11]. The SSMD in [11] was -2.85. Further, the plate-normalised HSF1 focus index in experiment [11] is 0.897 (inactive). For the same compound, the z-score was 2.94 (active) in experiment [12] (MELAS cybrid survival, CellTiter-Glo 48 h, stronger effect = higher value) and -2.21 in experiment [12] (Rieske KO mouse fibroblast survival, CellTiter-Glo 72 h). Besides, the viability is 103% (inactive) in experiment [13] (at 0.000305 µM, OCI-C5x cells, with rucaparib 10 µM, 100% = cells with rucaparib alone); 125% (inactive) in [13] (at 0.000305 µM, OCI-C5x cells, without rucaparib); 104% (inactive) in [13] (at 0.000305 µM, OCI-P5x cells, with rucaparib 20 µM, 100% = cells with rucaparib alone); 106% (inactive) in [13] (at 0.000305 µM, OCI-P5x cells, without rucaparib); 103% (inactive) in [13] (at 0.00122 µM, OCI-C5x cells, with rucaparib 10 µM, 100% = cells with rucaparib alone); 120% (inactive) in [13] (at 0.00122 µM, OCI-C5x cells, without rucaparib). Besides, the viability in experiment [13] (at 0.00122 µM, OCI-P5x cells, with rucaparib 20 µM, 100% = cells with rucaparib alone) was 98.2% (active); in experiment [13] (at 0.00122 µM, OCI-P5x cells, without rucaparib) it was 114% (inactive); in [13] (at 0.00488 µM, OCI-C5x cells, with rucaparib 10 µM, 100% = cells with rucaparib alone), 112% (inactive); in experiment [13] (at 0.00488 µM, OCI-C5x cells, without rucaparib), 141% (inactive); in [13] (at 0.00488 µM, OCI-P5x cells, with rucaparib 20 µM, 100% = cells with rucaparib alone), 103% (inactive); in experiment [13] (at 0.00488 µM, OCI-P5x cells, without rucaparib), 107% (inactive). The viability in experiment [13] (at 0.0195 µM, OCI-C5x cells, with rucaparib 10 µM, 100% = cells with rucaparib alone) was 104% (inactive); in [13] (at 0.0195 µM, OCI-C5x cells, without rucaparib) it was 117% (inactive); in experiment [13] (at 0.0195 µM, OCI-P5x cells, with rucaparib 20 µM, 100% = cells with rucaparib alone) it was 100% (inactive); in [13] (at 0.0195 µM, OCI-P5x cells, without rucaparib), 110% (inactive); in [13] (at 0.0781 µM, OCI-C5x cells, with rucaparib 10 µM, 100% = cells with rucaparib alone), 120% (inactive); in [13] (at 0.0781 µM, OCI-C5x cells, without rucaparib), 121% (inactive). The viability in experiment [13] (at 0.0781 µM, OCI-P5x cells, with rucaparib 20 µM, 100% = cells with rucaparib alone) is 104% (inactive); in experiment [13] (at 0.0781 µM, OCI-P5x cells, without rucaparib) it was 102% (inactive); in [13] (at 0.313 µM, OCI-C5x cells, with rucaparib 10 µM, 100% = cells with rucaparib alone), 93.6% (active); in [13] (at 0.313 µM, OCI-C5x cells, without rucaparib), 124% (inactive); in experiment [13] (at 0.313 µM, OCI-P5x cells, with rucaparib 20 µM, 100% = cells with rucaparib alone), 87.5% (active); in experiment [13] (at 0.313 µM, OCI-P5x cells, without rucaparib) it was 92.9% (active). Moreover, the viability in [13] (at 1.25 µM, OCI-C5x cells, with rucaparib 10 µM, 100% = cells with rucaparib alone) is 71.8% (active); in [13] (at 1.25 µM, OCI-C5x cells, without rucaparib) it was 80.8% (active); in experiment [13] (at 1.25 µM, OCI-P5x cells, with rucaparib 20 µM, 100% = cells with rucaparib alone) it was 69.7% (active); in [13] (at 1.25 µM, OCI-P5x cells, without rucaparib) it was 51.3% (active); in [13] (at 5 µM, OCI-C5x cells, with rucaparib 10 µM, 100% = cells with rucaparib alone) it was 31.4% (active); in experiment [13] (at 5 µM, OCI-C5x cells, without rucaparib) it was 25.1% (active). The viability in experiment [13] (at 5 µM, OCI-P5x cells, with rucaparib 20 µM, 100% = cells with rucaparib alone) was 26.6% (active); in experiment [13] (at 5 µM, OCI-P5x cells, without rucaparib), 12.2% (active).
